# Results from PubChem BioAssay AID488969 (Vanderbilt High Throughput Screening Facility, 2010).
# Over roughly 110,000 compounds, “z-score” has its median near -0.1; the highest 2% begin near 2. Many of the other results were omitted from the sample, so the highest values are more common in it than they were. Active and inactive are the calls of the source.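 Rule for the calls: active = z-score in the third read window above 3 or below -3; inactive = the rest.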
# Target: Metabotropic glutamate receptor 8 (Rattus norvegicus) (UniProt P70579)
# Assay: rat mGluR8 modulators via GIRK flux, primary screen, cell-based, thallium flux, HTS (AID 488969)
# Conditions: HEK293 rat mGluR8, GIRK (G protein-gated inwardly rectifying potassium channel) thallium flux, FluoZin2; at 10 µM; stronger effect = higher value; submaximal glutamate (EC20) added with thallium
# Sequence of Metabotropic glutamate receptor 8 (Rattus norvegicus) (P70579 whole entry, looked up): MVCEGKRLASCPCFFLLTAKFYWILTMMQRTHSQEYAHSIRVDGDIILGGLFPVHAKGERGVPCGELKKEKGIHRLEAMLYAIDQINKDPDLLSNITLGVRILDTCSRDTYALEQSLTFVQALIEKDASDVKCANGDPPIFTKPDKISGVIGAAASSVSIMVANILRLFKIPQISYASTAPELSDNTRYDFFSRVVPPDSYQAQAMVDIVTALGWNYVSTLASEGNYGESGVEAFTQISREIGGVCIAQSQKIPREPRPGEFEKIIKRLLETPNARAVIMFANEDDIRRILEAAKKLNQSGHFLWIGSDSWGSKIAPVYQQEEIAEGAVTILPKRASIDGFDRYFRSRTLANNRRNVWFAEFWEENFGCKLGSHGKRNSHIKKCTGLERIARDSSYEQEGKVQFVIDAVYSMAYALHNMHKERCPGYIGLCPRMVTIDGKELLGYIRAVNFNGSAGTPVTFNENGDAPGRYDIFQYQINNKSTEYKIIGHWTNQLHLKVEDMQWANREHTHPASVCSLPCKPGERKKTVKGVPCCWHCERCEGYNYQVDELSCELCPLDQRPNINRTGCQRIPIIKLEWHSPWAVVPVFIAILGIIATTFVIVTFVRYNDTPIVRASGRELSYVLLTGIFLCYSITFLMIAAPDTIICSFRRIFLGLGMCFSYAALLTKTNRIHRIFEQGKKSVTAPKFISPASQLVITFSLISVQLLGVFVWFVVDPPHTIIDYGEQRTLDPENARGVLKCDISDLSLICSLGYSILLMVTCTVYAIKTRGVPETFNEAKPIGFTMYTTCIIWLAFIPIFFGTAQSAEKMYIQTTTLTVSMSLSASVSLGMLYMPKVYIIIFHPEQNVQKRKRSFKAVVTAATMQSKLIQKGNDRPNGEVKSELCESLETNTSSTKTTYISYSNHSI
row,SMILES,z-score
1,CC1CCCCN1S(=O)(=O)c1ccc(NC(=O)c2cccs2)cc1 (configuration not stated),-0.377
2,Cc1cc(NC(=O)CSc2nc(C3CC3)nc3sc(C)c(C)c23)no1,12.4 (active)
3,CCCc1cc(-c2n[nH]c(=S)n2C(C)c2ccccc2)cs1 (configuration not stated),10.9 (active)
4,CCC(=O)N1N=C(c2c(-c3ccccc3)c3cc(Cl)ccc3[nH]c2=O)CC1c1ccco1 (configuration not stated),-0.155
5,O=C(NCCO)c1nc2ccccc2s1,1.28
6,CCOC(=O)c1c(C)[nH]c(C(=O)COC(=O)CNC(=O)c2ccc(Br)cc2)c1C,-0.279
7,CCC(CC)COC(=O)C(C#N)c1nc2ccccc2nc1N1CCN(CC)CC1 (configuration not stated),2.72
8,O=C(COC(=O)Cc1c(Cl)cccc1Cl)NCCC1=CCCCC1,-0.34
9,CC(C1CC1)N(C(=O)NC1CCS(=O)(=O)C1)c1ccccc1 (configuration not stated),-0.27
10,COc1ccc(NC(=S)SC)cc1OC,3.35 (active)
11,O=C(COc1ccccc1O)Nc1ccc(Cl)cc1,-0.0165
12,Cn1ccnc1C(O)(c1nnc(-c2ccccc2)o1)C(F)(F)F (configuration not stated),-1.19
13,O/N=C/c1cc(Cl)ccc1OCc1cccc2ccccc12,2.76
14,CCOC(=O)Cc1csc(NC(=O)c2ccc(Br)o2)n1,0.017
15,c1coc(CN(Cc2ccco2)c2ncnc3c2oc2ccccc23)c1,-2.18
16,COc1ccc(N/C(C)=C2/C(=O)C(=O)N(CCO)C2c2ccc(Br)cc2)cc1 (configuration not stated),5.05 (active)
17,Cn1cccc1Cc1nnc(SCC(=O)Nc2ccc(F)cc2)n1-c1ccc(F)cc1,-0.84
18,Cc1nc2ccc(F)cc2cc1C(=O)NCc1ccco1,-0.0284
19,COc1ccc(OC)c(NC(=O)C2CC(=O)N(c3ccc(Br)cc3)C2)c1 (configuration not stated),3.63 (active)
20,CC(C)(C)Cc1nc(-c2ccc(Cl)cc2)no1,0.892
21,O=C(COc1ccc(Cl)cc1Cl)Nc1ccccn1,1.52
22,c1ccc(-c2nnc(-c3ccccc3)c(-c3c[nH]c4ccccc34)n2)cc1,0.446
23,COc1ccc(S(=O)(=O)N(CCc2ccccc2)CC(=O)O)cc1Cl,-0.104
24,COc1ccc(/C=C2/SC(=O)N(CC(O)Cn3c4ccccc4c4ccccc43)C2=O)cc1 (configuration not stated),-0.167

row,SMILES,z-score
1,C=CCn1c(CCNC(=O)c2ccccc2F)nnc1SCC(=O)Nc1nc(C)cs1,0.0314
2,CCOC(=O)c1sc(Nc2nc3c(F)cccc3s2)cc1C,0.23
3,O=C1c2ccccc2NC(c2ccc(-c3ccc(Br)cc3)o2)N1O (configuration not stated),3.36 (active)
4,CCOC(=O)c1c(NC(=S)Nc2ccccc2)sc2c1CCCCC2,3.94 (active)
5,CCOC(=O)c1ccc(NC(=S)N2CCN(Cc3ccccc3)CC2)cc1,-0.2
6,Cc1ccc(NC(=O)Cc2c(Cl)cccc2Cl)cc1S(=O)(=O)N(C)C,1
7,CC(C)CCNC(=O)CO/N=C/c1ccccc1OC(F)F,-0.572
8,CCn1c(NC(=O)c2ccc(F)cc2)c2ccccc2nc1=O,0.0383
9,S=c1[nH]nc(CSc2nc3ccccc3s2)n1C1CCCCC1,14.9 (active)
10,CCOC(=O)N1CCN(C(=O)CSc2ncnc3ccccc23)CC1,3.04 (active)
11,Cc1ccc(NC(=O)CC(O)(C(F)(F)F)C(F)(F)F)cc1,-0.185
12,O=C(Nc1ccccc1)c1c(F)c(F)c(F)c(F)c1F,-0.122
13,COc1cccc2sc(Nc3nnc(-c4cccs4)o3)nc12,17.4 (active)
14,CCCC(=O)N1CC(=O)Nc2ccc(F)cc2C1c1ccccc1 (configuration not stated),-0.534
15,COC(=O)c1sc(NC(=S)NC(=O)c2cccc(C)c2)nc1C,4.51 (active)
16,CNC(=O)C1=C(C)Nc2nc3ccccc3n2C1c1cccc(OC)c1 (configuration not stated),-0.775
17,CC(C)(CO)Nc1nc(N2CCCC2)nc(N2CCCC2)n1,2.09
18,COc1ccccc1/C=C/C(=O)NC(=S)N(C)C1CCCCC1,4.46 (active)
19,O=c1[nH]c(CN2CCN(Cc3ccccc3)CC2)nc2sc3c(c12)CCC3,-0.568
20,Cc1ccc2nc(-c3ccc(Br)o3)oc(=O)c2c1,-0.0466
21,O=C(NC(=S)Nc1ccc(S(=O)(=O)NC2CCCCC2)cc1)c1cccs1,0.16
22,Cc1ccc(NC(=O)c2ccc(COc3ccc4c(c3)CCC4)cc2)c(C)c1,3.36 (active)
23,Cn1c(CCN2CCN(c3ccc(F)cc3)CC2)nc2cc(NC(=O)c3ccco3)ccc21,-2.09
24,CCCCC(c1nnnn1C1CCCC1)N1CCN(C2CCCCC2)CC1 (configuration not stated),-0.391

row,SMILES,z-score
1,Cc1cccnc1NC(=S)NC(=O)c1cncc(Br)c1,-0.14
2,O=C(CSc1ccc(-c2ccc(F)cc2)nn1)NCc1ccco1,-0.746
3,O=C1C2C3C=CC(C3)C2C(=O)N1Cc1ccc(CN2C(=O)C3C4C=CC(C4)C3C2=O)cc1 (configuration not stated),-0.294
4,CCN(CC)C(=O)NC(c1ccc(C)c(F)c1)C(Cl)(Cl)Cl (configuration not stated),-0.501
5,CN(C)CCCNCCNC(=O)/C=N\O,-0.494
6,COCCCNC(=S)N1CCN(C(=O)c2ccco2)CC1,-0.034
7,CCCn1nnc(NC(=O)COc2ccc(C3CCCCC3)cc2)n1,2.04
8,N=c1n(CCN2CCCCC2)c2ccccc2n1CC(O)c1cccc(Br)c1 (configuration not stated),0.566
9,CCCc1cc(=O)n2[nH]c(-c3ccccc3)cc2n1,0.844
10,CC(=O)c1cccc(NC(=S)NC(=O)c2ccccc2)c1,1.63
11,CC(=O)N1CCC(=NNc2ccc(S(=O)(=O)N3CCOCC3)cc2[N+](=O)[O-])CC1,0.476
12,CCn1c(-c2cc(C3CC3)nc3ccccc23)n[nH]c1=S,-0.258
13,O=C(Cc1cccs1)N(Cc1ccco1)C1(C(=O)NC2CCCCC2)CCCCC1,1.89
14,Cc1ccc2c(CC(=O)NCc3ccc4c(c3)OCO4)coc2c1,0.281
15,O=C(NC(=S)Nc1ccccc1N1CCOCC1)c1sc2ccccc2c1Cl,1.18
16,COc1ccc(-n2c(COc3ccc4ccccc4c3)nnc2SCC(=O)NCc2ccco2)cc1,0.832
17,O=c1c(-c2ccc(Cl)cc2)[n+]([O-])c2ccccc2n1O,14 (active)
18,CCC(=O)NCC(=O)OCC(=O)c1ccccc1,-0.0257
19,CC1CCc2nc(NC(=O)CN3CCN(Cc4ccc5c(c4)OCO5)CC3)sc2C1 (configuration not stated),2.47
20,O=C(OCc1ccccc1)C1=[N+]([O-])OC(C(=O)OCc2ccccc2)C1c1c[nH]c2ccccc12 (configuration not stated),-0.556
21,COc1ccc(C2Nc3ccccc3C(=O)N2Cc2ccco2)cc1COc1ccc(F)cc1 (configuration not stated),-0.406
22,Cc1sc2ncnc(SCC(=O)NCC(C)C)c2c1C,-0.208
23,CCOC(=O)CS(=O)(=O)c1ccc(C(F)(F)F)cn1,-0.0154
24,Cc1ccc(Cl)cc1NC1=C/C(=N\S(=O)(=O)c2cccs2)c2ccccc2C1=O,-0.209

row,SMILES,z-score
1,CCCc1cc(-c2n[nH]c(=S)n2Cc2ccccc2)cs1,4.6 (active)
2,Cc1ccc2[nH]c(=O)c3cc(C(=O)NCCN4CCN(C)CC4)sc3c2c1,0.666
3,CCOC(=O)c1c(C)oc2ccc(OCC(=O)C(C)(C)C)cc12,-1.03
4,CCNC(=S)SCCOc1ccc(C)cc1,0.376
5,Cc1cccc(NC(=O)Nc2ccc(C)c(C)c2)n1,-0.316
6,COc1ccc(C(=S)N2CCCCCC2)cc1,-0.075
7,CN(C)C(=O)COc1ccc2cc(-c3ccccc3)c(=O)oc2c1,2.32
8,CC1=NN(c2ccccc2)C(=O)C1N=Nc1ccc(N)cc1 (configuration not stated),-0.073
9,CN=C1c2cc3c(Br)c(OC)ccc3n2CCN1C,0.218
10,Cc1ccc(-c2nnn(CC(=O)NCc3ccccc3)n2)c(-n2cnnn2)c1,-0.255
11,Cn1c(=O)oc2cc(S(=O)(=O)N3CCCC(C(=O)N4CC=C(c5ccccc5)CC4)C3)ccc21 (configuration not stated),1.18
12,CC1CCCCC1NC(=O)CSCC(=O)O (configuration not stated),-0.0424
13,COCCn1c(CN2CCN(c3ccc(OC)cc3)CC2)nc2c1c(=O)n(C)c(=O)n2C,-0.219
14,CC(=O)c1cccc(NC(=S)NC(=O)c2ccc(Cl)cc2)c1,-0.258
15,CS(=O)(=O)c1ccc2nc(NC(=O)Nc3cccc(Cl)c3)sc2c1,0.135
16,Cc1ccc(OCC(=O)N/N=C\c2ccc(-c3cccc(C(=O)O)c3)o2)c(C)c1,3.24 (active)
17,C/C(=N/NC(=O)c1ccoc1C)C12CC3CC(CC(C3)C1)C2,0.37
18,CCc1cccc(NC(=O)Cn2cc3c(n2)CCCC3)c1,0.22
19,Cc1cc(C(=O)NC(=S)Nc2ccccc2N2CCCC2)ccc1[N+](=O)[O-],0.156
20,NC(=O)c1oc2ccccc2c1NC(=O)c1nc2ccccc2s1,-0.927
21,Cc1cccc(NC(=O)CSc2nc3ccc(NC(=O)CSc4nnnn4-c4ccccc4)cc3s2)c1C,0.181
22,COC(=O)c1nn(Cc2ccccc2)c(=O)c2ccccc12,0.721
23,CCC(=O)NCc1cc(-c2nn(C)c(=O)c3ccccc23)ccc1C,-0.415
24,Cc1cccc(OCCCSc2nc3ccccc3[nH]2)c1,0.357

row,SMILES,z-score
1,Cc1ccc2c(CC(=O)OC(C)C(=O)NCc3ccc4c(c3)OCO4)coc2c1 (configuration not stated),2.05
2,S=C(Nc1ccc(Cl)cc1)N1CCOCC1,0.122
3,OC(CN1C2=NCCN2c2ccccc21)c1ccc(Br)cc1 (configuration not stated),0.254
4,O=c1[nH]c2ccccc2n1CCC1CCCCC1,5.05 (active)
5,COCCNC(=O)c1cnn2c1NC(c1ccco1)CC2C(F)(F)F (configuration not stated),0.0267
6,COc1cc(N2C(=O)c3ccccc3C2=O)c(Cl)cc1C(=O)OCC(=O)NCc1ccco1,0.165
7,CCc1ccccc1NC(=O)c1cc2sccc2n1C,-0.142
8,Cc1ccc(C)c(Oc2ncnc(N)c2[N+](=O)[O-])c1,0.623
9,Cc1cc(C)n(-c2cc(N3CCN(S(=O)(=O)c4ccc5ccccc5c4)CC3)ccc2[N+](=O)[O-])n1,-0.296
10,COc1ccc(-c2nnc(SCC(=O)N3CCCc4ccccc43)o2)cc1OC,0.39
11,CCn1cc(S(=O)(=O)CC(=O)Nc2ccc(C)cc2)c2ccccc21,-0.393
12,CCOC(=O)/C=C1\CC(=O)Nc2cc(C)c(C)cc2N1,0.197
13,Cc1cccc(NC(=O)c2sc(Cl)nc2C)c1C,0.181
14,O=C(NNC(=O)c1sccc1-n1cccc1)c1ccccc1,0.869
15,CC1CCCCN1C(=O)NC12CC3CC(CC(C3)C1)C2 (configuration not stated),-0.518
16,CC(C)CNC(=S)NNC(=O)c1csc2c1CCCC2,-0.116
17,Nc1nnnn1/N=C/c1ccccc1OCc1ccccc1,-0.208
18,O=C(CCn1c(=O)oc2ccccc21)N(Cc1ccccc1)c1ccccn1,0.207
19,O=C(O)C1CC(=O)N(Cc2cccs2)C1 (configuration not stated),0.254
20,CC1(C)CC(=O)C2=C(C1)OC(N)=C(C#N)C2c1cn(-c2ccccc2)nc1-c1ccc(F)cc1 (configuration not stated),-0.436
21,COc1ccc(C(C(=O)NC2CCCCC2)N(CC2CCCO2)C(=O)C2COc3ccccc3O2)cc1OC (configuration not stated),-0.167
